Screening results as filed in PubChem.
Compounds with a hit are over-represented: about 1.4% of the library has one in this group of screens.
PrP UTR inh – inhibition of PrP 5' UTR reporter expression; cell-based PrP 5' UTR mRNA reporter, plate reader; inhibition, % (no concentration beside the values); 0.35% of 340,000 active; in the data active means inhibition above about 52%; further: 0 = median of the neutral control wells
PriA SSB inh – blocks PriA binding to SSB C-terminal tail; AlphaScreen SSBct-PriA binding, biotinylated peptide; inhibition, % at 33 µM; 0.6% of 430,000 active; AID 1272365; in the data active means inhibition mostly above about 37%, no sharp cut-off; inactive means mostly below about 20%;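 further: plate controls were negative control peptide for no effect and reference peptide for full effect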
FadD28 FP inh – blocks FadD28 binding to the bisubstrate probe. fluorescence polarization. inhibition, % at 12.5 µM. 0.22% of 360,000 active. AID 588549; in the data active means inhibition above about 8.5%, passing the limit was not always enough
PrPC TRFRET – cell surface PrPC inhibition, primary TR-FRET screen. P04156. TR-FRET read-out. inhibition, % at 13.8 µM. 0.43% of 370,000 active. AID 720596; in the data active means inhibition above about 24%; further: 0% = median of the test wells and 100% = reference compound wells
Vc quorum ag-1 – induces V. cholerae light production without autoinducers. 0.16% of 350,000 active. V. cholerae BH1578 lux reporter, luminescence, 6 h. activation, % at 18.7 µM; in the data active means activation mostly above about 9.7%, no sharp cut-off
Vc quorum ag-2 – induces V. cholerae light production without autoinducers; shares compounds with Vc quorum ag-1; V. cholerae BH1578 lux reporter, luminescence, 6 h; activation, % at 50 µM; 620 tested, under 10 active; AID 602243; call rule not given here
Active calls of the source: *; i = inactive; . = no result shown; + = active, no number.

SMILES	PrP UTR inh	PriA SSB inh	FadD28 FP inh	PrPC TRFRET	Vc quorum ag-1	Vc quorum ag-2
CCn1nnnc1NCc1ccc(SC)cc1	-15	-4	-4	7	.	i
O=C(CN1CCN(c2ccc(F)cc2)CC1)Nc1cc(C(F)(F)F)ccc1Cl	-6	-7	0	-8	25*	1
COc1ccccc1CNC(=O)COC(=O)c1n[nH]c2ccccc12	-20	-1	0	2	12	2
Cc1ccc(/C=C/C(=O)OCC(=O)NCCc2ccc(S(N)(=O)=O)cc2)o1	-26	0	1	-3	26*	7
COc1ccc(C(=O)COC(=O)C2CC3CCCC(C2)C3=O)cc1Br (stereo unspecified)	-8	-4	-4	3	i	.
CCOC(=O)Nc1ccc(S(=O)(=O)Nc2cc(C)nc(C)n2)cc1	-17	-10	-2	-5	12	13
CCOc1cc(C=NNC(=O)OC(C)(C)C)ccc1OC(=O)c1ccco1	.	-4	.	.	.	.
CC(C)(C)c1nc(N2CCN(C(=O)c3ccco3)CC2)c2nnn(Cc3ccccc3)c2n1	-8	19	-4	-1	17*	0
O=C(CNc1cc(S(=O)(=O)N2CCOCC2)ccc1N1CCCC1)Nc1ccc(Cl)cc1	-13	-2	-4	-5	97*	0
O=C(Nc1ccn2nccc2c1)C1CCCC1	.	-28	.	.	.	.
COc1cc(NC(=O)c2ccccc2)c(OC)cc1NC(=O)CN1C(=O)N(C)C2(CCCCC2)C1=O	-9	9	-2	-3	14	1
O=C(CSc1ccc(-c2ccccn2)nn1)Nc1ccc(Cl)c(Cl)c1	.	28	.	.	.	.
Cc1cc(/C=C2\C(=O)NC(=O)N(Cc3ccccc3Cl)C2=O)c(C)n1-c1ccc(C(=O)O)cc1	-28	-11	-1	3	0	.
S=c1[nH]nc(-c2ccccn2)n1N=Cc1cccc2ccccc12	.	38	.	.	.	.
COc1ccc(S(=O)(=O)Nc2cccc(S(=O)(=O)N3CCCC3)c2)cc1OC	-17	0	-2	-2	14	-100
O=C(NCc1ccccn1)C(C(=O)c1ccc(F)cc1)n1ccccc1=O (stereo unspecified)	-16	-8	0	1	12	0
CC(=O)c1ccc(Oc2cc(C)nc(NCc3ccccc3)n2)cc1	-1	5	0	7	25*	1
Cc1ccccc1NC(=O)N1CCO[C@H](c2cc(Cl)cc(Cl)c2)C1	.	-9	.	.	.	.
CCn1nc(NC(=O)c2ccco2)c2cc3ccccc3nc21	-7	-26	-3	-44	40*	216
COC(=O)c1sc2ncccc2c1OCc1c(Cl)cccc1Cl	-17	-3	-4	5	14	1
Cc1cc(C)c(S(C)(=O)=O)c(Oc2ccc(C(C)(C)C)cc2)n1	17	-5	2	9	12	0
C=CCn1c(SCC(=O)c2ccc(F)cc2)nnc1-c1nnc(SCC(=O)c2ccc(F)cc2)n1CC=C	.	-10	.	.	.	.
Cc1nn2c(nc1=O)NNC2(C)C(C)(C)C (stereo unspecified)	-12	-7	-5	-1	i	.
O=S(=O)(c1cccc2ccccc12)N(CCc1cccs1)Cc1cccnc1	.	-11	.	.	.	.
O=C(Cn1cnc2c(sc3cccc(Cl)c32)c1=O)Nc1ccccc1C(F)(F)F	.	-4	.	.	.	.
SMILES	PrP UTR inh	PriA SSB inh	FadD28 FP inh	PrPC TRFRET	Vc quorum ag-1	Vc quorum ag-2
Cc1ccc(S(=O)(=O)N2CCN(C(=O)COC(=O)/C=C/c3ccc(F)cc3)CC2)c(C)c1	-6	-11	-4	-4	2	0
NS(=O)(=O)c1cc(C(=O)OCC(=O)NC2CCCCCCC2)ccc1Cl	-7	6	-4	3	14	0
O=C(NCc1ccco1)C1CCCN1S(=O)(=O)c1ccc2ccccc2c1 (stereo unspecified)	-19	-10	-1	0	14	0
Cc1ccc(C(=O)OCC(=O)NCC(F)(F)F)cc1C	-19	-14	-4	0	21	153
CN(C)c1nc(N)ncc1-c1ccc(Oc2ccccc2)cc1	-10	8	0	3	53*	7
O=C(c1nc2ccccn2c1CNCCCn1cccn1)N1CCCC1	-32	-4	-5	1	0	.
COC(=O)c1cnn(-c2nc(-c3ccccc3)cs2)c1N	-42	-3	-1	-7	70*	0
COc1ccc(Cc2nnc(NC(=O)C3CC(=O)N(c4ccccc4C)C3)s2)cc1OC (stereo unspecified)	-16	-8	-1	-5	9	1
Cc1cc(N2CCCC2)nc(Nc2ccc(NS(=O)(=O)c3ccc(Cl)cc3)cc2)n1	.	-9	.	.	.	.
C=CCn1c(-c2cc(OC)cc(OC)c2)n[nH]c1=S	-25	-12	-1	-3	22*	0
O=C1C(=Cc2ccco2)CCCC1=Cc1ccco1	-115	.	0	-6	i	.
COC(=O)NN=Cc1ccc(Oc2ccccc2)cc1	.	-8	.	.	.	.
O=C(CCCc1ccccc1)NCCn1ncc2c(=O)n(Cc3cccc(F)c3)cnc21	.	-3	.	.	.	.
O=C(CSc1ccccc1)NC1=NCCS1	-12	3	-3	-2	0	.
Cc1ccc(C2(C)NC(=O)N(CC(=O)NCCC3=CCCCC3)C2=O)cc1 (stereo unspecified)	-11	-9	1	4	228*	0
O=C(NCC(c1ccsc1)N1CCc2ccccc2C1)C(=O)Nc1cccc(C(F)(F)F)c1 (stereo unspecified)	.	-13	.	.	.	.
CCOC(=O)C1=C(C)NC(SC)=NC1c1ccc(OC)cc1 (stereo unspecified)	-12	-6	-1	0	25	0
Cc1cc(C)c2cc(C(c3nnnn3C3CCCC3)N3CCOCC3)c(=O)[nH]c2c1 (stereo unspecified)	-7	0	-2	-2	0	.
O=C(Nc1cccc(-c2nc3ccccc3s2)c1)C1=COCCO1	-14	-5	-5	0	i	.
Cc1cccc(N(CC(N)=O)C2SC(=O)N(c3ccccc3)C2=O)c1 (stereo unspecified)	-16	-10	-4	-3	25*	10
CC(=O)Nc1ccc2nc(-c3cccnc3)[nH]c2c1	-14	5	1	4	75*	2
CCCn1nnnc1NCc1ccc(N(C)C)cc1	-53	3	1	-3	.	i
Cc1cccc(S(=O)(=O)NCCC(=O)NCc2cccnc2-c2cccs2)c1	.	-11	.	.	.	.
COc1cccc(Nc2nc(NCCO)c3ccccc3n2)c1	-1	-2	.	-3	40*	1
CC(=O)c1cc2c(cc1NC(=O)Cc1c(C)noc1C)OCO2	-16	2	0	-4	22*	1
O=C(CCN1C(=O)c2ccccc2C1=O)N1CCN(C2c3ccccc3-c3ccccc32)CC1	-41	-4	-4	-10	13	2
CCc1sc(N(C(=O)Cc2ccccc2)c2cccc(F)c2)nc1-c1ccc(C)cc1	-5	-18	-2	6	12	0
Cc1ccc(C)c(OCCC(=O)OCC(=O)NC2CC2)c1	-29	2	0	-3	27	0
Cc1ccccc1OC(C)c1nc(-c2ccccc2)no1 (stereo unspecified)	-22	-93	0	0	12	0
O=C(CS(=O)(=O)c1ccc(F)cc1)Nc1ccc2c(c1)C(=O)NC2=O	.	-12	.	.	.	.
